The campaign covered roughly 65,000 compounds. About 2,100 (3.2%) showed an effect of 50% or more. The median lay at about -52%. The list comes from a sample in which strong results are over-represented; it also holds similar structures and randomly drawn compounds.
system: Plasmodium falciparum; assay: Screen against P. falciparum Asexual Blood Stage (ABS), at 5uM; format: functional, Dd2; settings: tested at 5 uM

Row | Compound | INHIBITION
1 | Cc1ccnc(CC(C)N(C)Cc2ccc3c(c2)CCO3)c1 (stereo not given) | -33.2%
2 | CN(CCc1ccccc1)Cc1nc2c(cnn2C)c(=O)[nH]1 | -38.8%
3 | c1ccc(O[C@H]2CC[C@H]3[C@H]2OCCN3Cc2nccs2)nc1 | -64.9%
4 | Cc1cccc(CN2C(=O)C[C@H]3[C@@H]2CCN3Cc2ccccn2)n1 | -22.5%
5 | Cc1cccc(CN2C[C@@H](NC(=O)C3CCC3)[C@H]3COC[C@H]32)n1 | -50.1%
6 | O=C(CC(F)(F)F)N1C[C@H]2CCN[C@H]2C1 | -86.8%
7 | CNC(=O)CCN(C)CC1(c2ccc(Br)cc2)CC1 | 87.3%
8 | Cc1cn2c(n1)C(CNCC1=Cc3cc(Cl)ccc3OC1)CCC2 (stereo not given) | 88.2%
9 | CNC(=O)CN1CCOCC2(CCCN(Cc3cccnc3)C2)C1 (stereo not given) | -8.58%
10 | CN1CCCC(c2cncc(-c3cccc(C(F)(F)F)c3)n2)C1 (stereo not given) | 77.3%
11 | Cc1cccc(C)c1Nc1noc2c1CN(C(=O)c1ccnn1C)CC2 | 81.7%
12 | O=C(NCCc1ccccc1)NCCN1CCC(c2cccs2)CC1 | 77.6%
13 | CCNC(=O)c1cn(C(C)(C)C)c2ncccc12 | 5.57%
14 | COc1ccc(C)cc1CN1CCC(c2cc3ncccc3cn2)CC1 | 78.2%
15 | Cn1cc(C(=O)N2CC[C@@H]3[C@@H]2CCN3Cc2ccncc2)cn1 | -137%
16 | Cc1noc([C@@H]2C[C@H]3CN(Cc4cc(C)on4)C[C@H]3O2)n1 | -92.2%
17 | Brc1cccc(C2(CNCc3cc[nH]c3)CCOCC2)c1 | 83.1%
18 | O=C(NCCCN1CCCCC1)c1ccc(-n2ccc3ccccc32)s1 | 79%
19 | NCCn1nc(C2CCN(Cc3ccccc3Cl)C2)c2nccnc21 (stereo not given) | 80.1%
20 | CCC/C=C/c1ccc(CN2CCN(C)CC2)cn1 | 0.24%
21 | O=C1CC2(CCN(Cc3ccoc3)C2)CN1c1cncnc1 (stereo not given) | -51.3%
22 | CN1CC=C(c2noc(CCC(=O)N3CCCC3)n2)CC1 | -71.4%
23 | CN(Cc1cc(C2CC2)on1)C(=O)CN1CC(c2ccccc2)CC1=O (stereo not given) | -67.9%
24 | CN(C)CCN1CCN(CC2CC2)c2ncccc2C1 | 10.4%
25 | c1ccc(-c2nc3c(c(NCc4n[nH]c5c4CCC5)n2)CCNC3)cc1 | 89.6%
26 | Cc1nn(-c2ncccn2)c2c1C(c1cnn(C)c1C)SCC(=O)N2 (stereo not given) | -1.18%
27 | O=C(N[C@H]1CN[C@H]2CCCO[C@H]21)c1ccno1 | -87.2%

Row | Compound | INHIBITION
28 | CC(C)CN1CCCC2(CCN(c3ccccn3)C2)C1 (stereo not given) | 71.2%
29 | C/C(=C\c1ccco1)CN(C)C(C)Cc1cc(C)ccn1 (stereo not given) | -0.191%
30 | Cc1[nH]c2c(F)cccc2c1CC(=O)N1CCN(C2CCSCC2)CC1 | -8.93%
31 | c1ccc(CN2CC[C@H]3[C@H]2CCN3c2ncccn2)nc1 | -84.3%
32 | Cc1cc(C)cc(CN2C[C@H]3COC[C@H](N4CCN(C)CC4)[C@H]3C2)c1 | 94.1%
33 | Cc1ccc(CN2CC[C@]3(C[C@H](OCc4ccccn4)CO3)C2)o1 | 22.1%
34 | CCS(=O)(=O)N1CCc2c(COCCN(C)C)cncc2C1 | -62.2%
35 | CC(C)c1nn(C)c(Cl)c1CNCC(O)c1cccc(F)c1 (stereo not given) | 82.4%
36 | O=C1[C@H]2CN(Cc3ccoc3)C[C@@H]2CCN1Cc1cccnc1 | -121%
37 | CN(C)Cc1cncc2c1CCN(Cc1cnn(C)c1)C2 | -86.8%
38 | Cc1ccc(CN2CCN(C)c3ncccc3C2)o1 | -75.5%
39 | Cc1ccc(CN2C[C@@H]3[C@@H](C2)OCC(=O)N3Cc2ccncc2)s1 | 3.28%
40 | Fc1cnc(N2CC3(CCN(CC4CC4)C3)C2)nc1 | -62.7%
41 | COc1ccc(-c2n[nH]cc2C2SCC(=O)Nc3[nH]ncc32)cc1 (stereo not given) | -21.3%
42 | CN1CCC(N2CCOC3(CCCC3)C2)C1=O (stereo not given) | -26.7%
43 | c1ccc(CO[C@@H]2CC[C@H]3[C@H]2OCCN3Cc2ccsc2)nc1 | -80.3%
44 | CCOc1c(Cl)cc(Cl)cc1CNCCCn1ccnc1 | 75.9%
45 | CCN1CCC2(CC1)NC(=O)c1cc(Br)ccc1-n1nnnc12 | -47.7%
46 | O=C(Cc1ccc(F)cc1)N1C[C@H]2CCN[C@H]2C1 | 7.59%
47 | O=C(CC1CC1)N1C[C@H]2CCN[C@H]2C1 | -62.6%
48 | Cc1cc(CN2CC[C@H]3C[C@@H](c4nc(C5CC5)cs4)O[C@@H]3C2)no1 | 6.98%
49 | CC(C)CCC(=O)N1C[C@H]2CCN[C@H]2C1 | -114%
50 | CCC(CC)CN1CCC2(CCCN(c3ncccn3)C2)C1 (stereo not given) | 62.6%
51 | c1ccc(CO[C@@H]2CN(Cc3nccs3)[C@@H]3COC[C@@H]32)nc1 | -84.8%
52 | CCOc1ccc(Br)cc1C1CCCN1 (stereo not given) | 72.9%
53 | Cc1cc(C)c(CNc2nc3ccccc3cc2CO)c(=O)[nH]1 | 21.9%
54 | CC(C)C(NC(=O)c1ccco1)C(=O)N1CCC2(CC1)OCCO2 (stereo not given) | -80.1%

Row | Compound | INHIBITION
55 | Clc1ccc(-n2nnnc2C2(NCc3ccco3)CCCCC2)cc1 | 5.42%
56 | COc1ccccc1C1(NCc2c(C)nc3c(C)cccn23)CCCC1 | 89.2%
57 | CCC(O)CN1CCN(C(=O)Cc2ccc(OC)cc2OC)CC1 (stereo not given) | -2.14%
58 | CC(C)(C)c1cc(CN2C[C@@H]3CC[C@H]2CN(Cc2ccccn2)C3)n[nH]1 | 74.1%
59 | CN1C(=O)C2(CCN(CC3CC3)CC2)c2ccccc21 | 25.6%
60 | O=C(C1CCC1)N1CCC2(CCNCC2)C1 | -39.1%
61 | Cc1cc2c(c(-c3c[nH]c(C)n3)c1)OC(CN)C2 (stereo not given) | 80.1%
62 | Cc1cnn(CC(C)NCc2cc(C#N)ccc2F)c1 (stereo not given) | -49.9%
63 | Cc1ccc(CN2C[C@@H]3CCN(Cc4ccncc4)C(=O)[C@H]3C2)s1 | -13.4%
64 | CCC(C)N(Cc1ccc(C)cc1)Cc1c[nH]c(C)n1 (stereo not given) | 77.5%
65 | COc1cccc([C@@H]2CCN(Cc3ccc4ccccc4n3)C[C@H]2O)c1 | -17.2%
66 | COc1ccc(CCC(=O)NCCN2CCC(c3cccs3)CC2)cc1 | 75.8%
67 | Cc1ccccc1CC(C)NCc1c(C)nn(C)c1N1CCOCC1 (stereo not given) | 65.8%
68 | Cc1ccc(C(CCNCCCN(C)C)C2CCOC(C)(C)C2)cc1 (stereo not given) | 83.6%
69 | CO[C@@H]1CCN(S(=O)(=O)c2cccnc2)[C@@H]2CN(CC3CC3)C[C@@H]21 | -23.6%
70 | c1cncc(NCCNC2CCCNC2)c1 (stereo not given) | -1.26%
71 | c1cc(CN2CCOCC3(CCNCC3)C2)ccn1 | -114%
72 | CC(NCCN1CCC(N(C)C)CC1)c1ccc(Cl)s1 (stereo not given) | 75.4%
73 | O=C(C1CNCCO1)N1CCCC(c2ccccc2)(c2ccccc2)C1 (stereo not given) | 79.5%
74 | c1ccc(COC[C@H]2CCC[C@@]23CNCCO3)nc1 | 44.1%
75 | CN1CCC2(CC1)CN(Cc1ccc(C3CCCCO3)o1)CCCN2C (stereo not given) | 81.1%
76 | Cc1cc(CN2C[C@H]3CCC[C@@]3(COCC3CCOCC3)C2)no1 | -91.9%
77 | Cc1cc(C(=O)N2CCC3(CCN3Cc3ccc(F)cc3)C2)no1 (stereo not given) | 4.88%
78 | O=C(NC1CCC1)[C@H]1C[C@H]2NCCO[C@@H]2C1 | -269%
79 | CCOc1ccc2nc(CN3CCC(CN)C3)ccc2c1 (stereo not given) | 85.5%
80 | CC[C@H]1CN2CC[C@H]1C[C@@H]2CNC(=O)Nc1cc(OC)cc(OC)c1 | 63.8%
81 | CC(C)N1CCC2(CC1)C(=O)N(c1cccnc1)c1c(F)cccc12 | 49.8%

Row | Compound | INHIBITION
82 | COCCN1C[C@@H]2OCCN(c3ccnc(N(C)C)n3)[C@@H]2C1 | -31.1%
83 | O=C1N(c2ccsc2)CCC12CCCN(Cc1cccnc1)C2 (stereo not given) | -28.4%
84 | CCC[C@H]1CN(c2nc(CO)cs2)C[C@@H]1NC(=O)C1(COC)CC1 | 71.7%
85 | Cc1cc(CN2C[C@@H]3COC[C@]3(CNC(=O)N(C)C)C2)no1 | -94.8%
86 | Cc1cc(N2CCCN(CCc3ccccc3)CC2)ccn1 | 87%
87 | Cc1cc(C(=O)N[C@H]2COC[C@@H]2N2CCOCC2)c2ccc(F)cc2n1 | -31.3%
88 | CC(=O)N1CCN(Cc2ccncc2)CC2(CC(=O)N(C)C2)C1 (stereo not given) | -18.8%
89 | CCN1c2ccc(-c3cncn3CC(=O)NC(C)(C)C)cc2CC1C (stereo not given) | 73.2%
90 | Cc1ccc(CN2CCC3(CC2)C(=O)N(C)c2ccccc23)s1 | 3.77%
91 | CCN(CC)S(=O)(=O)N1C[C@@H](c2ccccc2)[C@H]2[C@H]1CCCCCN2C | 71.7%
92 | c1ccc(C[C@H]2CN(C3CCOCC3)CC[C@H]2OCC2CC2)cc1 | 74.9%
93 | O=C(C[C@@H]1COC[C@H]2CN(C3CCC3)C[C@@H]12)NCc1cccnc1 | -138%
94 | CC(C)c1ccccc1OCCNC(=O)N1CCC2(CC1)OCCO2 | -63.2%
95 | CN1CCN(S(=O)(=O)C2CC2)Cc2cccnc21 | -77.8%
96 | COc1ccc(CNC(Cc2ccsc2)c2ncccc2C)cc1OC (stereo not given) | 74.7%
97 | COCC(=O)NC[C@H]1C[C@@H]2CCN1C[C@@H]2c1cc(-c2cccs2)nn1C | -43.2%
98 | Cc1noc(C)c1CN1CC[C@H]2O[C@@H](C(=O)N3CCCC3)CC[C@H]21 | -58.1%
99 | COc1ccc(C[C@H]2CN(Cc3ccoc3)CC[C@H]2OC)cc1 | 75.1%
100 | COc1cccc(Nc2nc(-c3ccncc3)nc3c2CNCC3)c1 | 82.2%
101 | CC(C)CCN1C[C@@H]2OCCN(c3ncc(F)cn3)[C@@H]2C1 | -2.26%
102 | O=C(NCC1CCC2(CCNCC2)O1)C1CC1 (stereo not given) | 47.7%
103 | COc1ncnc(N)c1CNCCc1ccccc1 | -136%
104 | O=C1CSC(c2ccc(Cl)cc2Cl)c2c(n(C3CCOCC3)[nH]c2=O)N1 (stereo not given) | -37.1%
105 | CC(C)c1ncc2c(n1)CN(CCCc1nc3ccccc3o1)CC2 | 70.3%
